These results are taken from PubChem BioAssay.

The source made the active and inactive calls.

The subject of assay [1] is PRMT1 (protein arginine N-methyltransferase 1). Nature of the assay: small molecules binding arginine methyltransferase PRMT1 – biochemical, small-molecule microarray, 635 nm fluorescence, primary screen (AID 1088).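 Also: binding of Prmt1 protein to compounds spotted on small-molecule microarray slides.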 The note with it: higher = more signal.
Assay [2] is described as follows: growth effects on S. cerevisiae YJM789 – YJM789 clinical isolate, OD600, 24 h, basal, primary screen (AID 1089).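 Also: growth of clinical yeast isolate S. cerevisiae YJM 789 seeded 1000 cells per well; test concentration not given here.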 As to conditions: higher = more signal, called active from +8 up or from −8 down.
Assay [3] in a line: S. pombe growth modifiers, basal conditions – strain 972, OD600, 24 h, no modulator, primary screen (AID 1090).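 Also: basal condition with compound alone and no growth modifier present; test concentration not given here.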 As to conditions: S. pombe 972 growth, higher = more signal, called active from +8 up or from −8 down.
A short description of assay [4]: budding yeast growth modifiers under rapamycin – strain BY4716, OD600, 96 h, primary screen (AID 1091). Also: test concentration not given here. As to conditions: S. cerevisiae BY4716 + rapamycin, higher = more signal, called active from +8 up or from −8 down.
The target in assay [5] is Torsin-1A-interacting protein 2 (Homo sapiens) (UniProt Q8NFQ8). The experiment in a line: small molecules binding lysate-expressed LULL1 – cell lysate, human LULL1 lysate, 635/667 nm fluorescence, primary screen (AID 1092).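 Also: probe is lysate of COS7 cells overexpressing human LULL1; score merges per-feature 667 nm fluorescence with signal-to-noise.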 As to conditions: small-molecule microarray, hLULL1 lysate binding, 635 nm fluorescence; higher = more signal.
Torsin-1A-interacting protein 2 (Homo sapiens), sequence (Q8NFQ8 whole entry, looked up): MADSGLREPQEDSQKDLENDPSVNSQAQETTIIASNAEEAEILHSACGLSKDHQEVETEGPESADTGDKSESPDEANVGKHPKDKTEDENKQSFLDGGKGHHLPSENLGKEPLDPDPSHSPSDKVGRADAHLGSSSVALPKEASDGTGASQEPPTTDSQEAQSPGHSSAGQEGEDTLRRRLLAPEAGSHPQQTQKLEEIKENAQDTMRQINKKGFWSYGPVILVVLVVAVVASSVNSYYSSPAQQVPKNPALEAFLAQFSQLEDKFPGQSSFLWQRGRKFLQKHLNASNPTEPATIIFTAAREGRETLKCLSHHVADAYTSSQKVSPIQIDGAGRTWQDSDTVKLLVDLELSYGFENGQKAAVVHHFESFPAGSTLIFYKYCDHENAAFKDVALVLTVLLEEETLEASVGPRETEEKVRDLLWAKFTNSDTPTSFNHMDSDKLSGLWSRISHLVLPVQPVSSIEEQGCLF
Assay [6] can be described thus: optical density change of DRC41 E. coli – strain DRC41, OD650, 24 h, E. coli filamentation project, primary screen (AID 1093).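 Also: MC1000 strain lacking acrAB efflux and sulA so SOS filamentation is blocked; test concentration not given here.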 As to conditions: E. coli DRC41 growth, higher = more signal, called active from +8 up or from −8 down.
The nature of assay [7]: probe aLefty2 binding to arrayed compounds – biochemical, biotinylated probe, 635/667 nm fluorescence, primary screen (AID 1094).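 Also: score merges spot fluorescence near 667 nm with spot signal-to-noise ratio.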 The note with it: small-molecule microarray, higher = more signal.
Assay [8] has as its system Noggin (protein binding on small-molecule microarray). The experiment in a line: small molecules binding Noggin protein – biochemical, 635/667 nm fluorescence, primary screen (AID 1095).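 Also: score merges 667 nm feature fluorescence with signal to noise over triplicate slides.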 As to conditions: 635 nm fluorescence, higher = more signal.
Assay [9] has as its target Neurogenic locus notch homolog protein 3 (Homo sapiens) (UniProt Q9UM47). Nature of the assay: small molecules binding NOTCH3 protein – biochemical, 635/667 nm fluorescence, primary screen (AID 1096). As to conditions: small-molecule microarray, 635 nm fluorescence, higher = more signal.
Assay [10] in a line: probe aEGFR binding to arrayed compounds – biochemical, biotinylated probe, 635/667 nm fluorescence, primary screen (AID 1097).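 Also: probe is a biotinylated anti-EGFR antibody binding compounds printed on slides; score combines fluorescence near 667 nm and signal to noise of each spot.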 As to conditions: small-molecule microarray, higher = more signal.
For assay [11], the system named is Plasmodium falciparum Sir2 (PF13_0152, Sir2A). Nature of the assay: Plasmodium falciparum Sir2A binding compounds – biochemical, small-molecule microarray, 635 nm fluorescence, primary screen (AID 1098).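 Also: score merges spot fluorescence intensity with its signal-to-noise ratio.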 The note with it: fluorescence 635 nm, higher = more signal.
Assay [12] can be described thus: probe aDKK1 binding to arrayed compounds – biochemical, biotinylated probe, 635/667 nm fluorescence, primary screen (AID 1099).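 Also: score merges 667nm spot fluorescence with signal to noise across triplicate slides; reference of the scale not given here.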 As to conditions: small-molecule microarray, higher = more signal.
Assay [13] can be described thus: probe aCHRDL2 binding to arrayed compounds – biochemical, biotinylated probe, 635/667 nm fluorescence, primary screen (AID 1100). As to conditions: small-molecule microarray, higher = more signal.
Assay [14] in a line: change in splice reporter luminescence, either direction, cell-based, HEK293, spliceosome inhibition project, primary screen (AID 1101).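 Also: HEK293 cells carrying a splicing-competent luciferase reporter gene; test concentration not given here.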 As to conditions: HEK293 splicing luciferase reporter, 24 h, higher = more signal, called active from +8 up or from −8 down.
The target in assay [15] is Fibroblast growth factor 10 (Homo sapiens) (UniProt O15520). Nature of the assay: compounds binding fibroblast growth factor 10 – biochemical, small-molecule microarray, 635 nm fluorescence, primary screen (AID 1102). The note with it: FGF10 binding, fluorescence 635 nm, higher = more signal.
Fibroblast growth factor 10 (Homo sapiens), sequence (O15520 whole entry, looked up): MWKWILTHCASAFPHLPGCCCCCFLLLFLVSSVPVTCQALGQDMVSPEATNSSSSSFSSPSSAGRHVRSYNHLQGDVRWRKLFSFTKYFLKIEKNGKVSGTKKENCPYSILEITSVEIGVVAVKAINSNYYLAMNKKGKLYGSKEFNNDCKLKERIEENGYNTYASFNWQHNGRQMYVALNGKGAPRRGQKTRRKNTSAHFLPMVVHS
The subject of assay [16] is glycogen synthase kinase-3 (GSK3A per assay name; protocol says GSK3B). The experiment in a line: compounds binding glycogen synthase kinase-3 – biochemical, small-molecule microarray, 635 nm fluorescence, GSK3A, primary screen (AID 1103). Also: the record names both GSK3A and GSK3B. As to conditions: fluorescence 635 nm, higher = more signal.
Assay [17] deals with Epidermal growth factor receptor (Homo sapiens) (UniProt P00533). The experiment in a line: compounds binding epidermal growth factor receptor – biochemical, small-molecule microarray, 635 nm fluorescence, primary screen (AID 1104).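 Also: score merges 667 nm emission intensity with spot signal to noise over triplicate slides.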 As to conditions: EGFR binding, higher = more signal.
Epidermal growth factor receptor (Homo sapiens), sequence (P00533 whole entry, looked up): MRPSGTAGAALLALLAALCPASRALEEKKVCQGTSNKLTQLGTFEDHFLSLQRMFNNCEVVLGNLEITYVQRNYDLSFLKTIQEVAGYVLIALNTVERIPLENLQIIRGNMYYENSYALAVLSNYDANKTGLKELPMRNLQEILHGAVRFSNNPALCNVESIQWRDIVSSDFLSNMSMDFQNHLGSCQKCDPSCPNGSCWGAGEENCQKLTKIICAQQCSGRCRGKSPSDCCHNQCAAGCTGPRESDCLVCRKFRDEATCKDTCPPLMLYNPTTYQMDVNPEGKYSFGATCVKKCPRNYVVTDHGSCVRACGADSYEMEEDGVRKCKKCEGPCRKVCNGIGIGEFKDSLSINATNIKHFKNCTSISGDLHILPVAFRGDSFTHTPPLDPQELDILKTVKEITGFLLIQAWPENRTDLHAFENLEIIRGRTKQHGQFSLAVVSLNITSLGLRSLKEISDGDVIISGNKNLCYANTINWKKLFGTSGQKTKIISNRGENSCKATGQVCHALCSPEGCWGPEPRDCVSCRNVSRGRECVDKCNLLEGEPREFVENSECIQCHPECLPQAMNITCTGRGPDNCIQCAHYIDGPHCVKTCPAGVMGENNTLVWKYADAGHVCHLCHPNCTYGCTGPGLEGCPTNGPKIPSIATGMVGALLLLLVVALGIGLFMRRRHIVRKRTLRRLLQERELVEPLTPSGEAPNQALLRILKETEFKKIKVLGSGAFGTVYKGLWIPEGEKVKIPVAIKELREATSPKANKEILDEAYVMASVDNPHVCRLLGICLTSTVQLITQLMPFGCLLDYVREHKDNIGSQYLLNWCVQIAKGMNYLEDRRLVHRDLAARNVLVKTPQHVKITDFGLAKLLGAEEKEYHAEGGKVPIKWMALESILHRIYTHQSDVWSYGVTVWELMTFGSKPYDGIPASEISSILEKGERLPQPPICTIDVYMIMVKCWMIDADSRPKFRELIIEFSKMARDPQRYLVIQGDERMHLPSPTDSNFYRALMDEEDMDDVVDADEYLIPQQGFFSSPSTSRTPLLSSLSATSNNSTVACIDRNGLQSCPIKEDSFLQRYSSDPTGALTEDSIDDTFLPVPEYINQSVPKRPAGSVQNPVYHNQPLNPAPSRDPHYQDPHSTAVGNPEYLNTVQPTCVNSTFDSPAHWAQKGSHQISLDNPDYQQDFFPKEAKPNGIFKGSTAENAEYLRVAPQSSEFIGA
Assay [18] addresses Follistatin-related protein 3 (Homo sapiens) (UniProt O95633). The experiment in a line: compounds binding follistatin-related protein 3 – biochemical, small-molecule microarray, 635 nm fluorescence, primary screen (AID 1105).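 Also: score merges emission near 667 nm and signal to noise per printed spot across three slides.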 As to conditions: FSTL3 binding, higher = more signal.
In assay [19] the target is Dickkopf-related protein 1 (Homo sapiens) (UniProt O94907). The experiment in a line: small molecules binding DKK1 protein – biochemical, small-molecule microarray, 635 nm fluorescence scan, primary screen (AID 1106).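 Also: score merges emission near 667 nm with signal to noise over three replicate slides.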 As to conditions: higher = more signal.
Dickkopf-related protein 1 (Homo sapiens), sequence (O94907 whole entry, looked up): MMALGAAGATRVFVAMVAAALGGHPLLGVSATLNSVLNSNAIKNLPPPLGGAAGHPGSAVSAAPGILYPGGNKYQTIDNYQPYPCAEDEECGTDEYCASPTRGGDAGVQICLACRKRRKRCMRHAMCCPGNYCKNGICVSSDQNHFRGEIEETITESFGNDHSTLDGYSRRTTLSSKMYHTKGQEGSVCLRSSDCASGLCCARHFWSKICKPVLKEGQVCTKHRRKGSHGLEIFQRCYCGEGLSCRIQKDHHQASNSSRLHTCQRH
Assay [20] relates to Inhibin beta A chain (activin A). The experiment in a line: small molecules binding activin A – biochemical, small-molecule microarray, 635 nm fluorescence scan, primary screen (AID 1107).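 Also: mouse activin A protein probed at 4.33 µg/mL on printed slides; score merges bound-protein fluorescence near 667 nm with spot signal-to-noise.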 The note with it: INHBA, higher = more signal.

Follistatin-related protein 3 (Homo sapiens), sequence (O95633 whole entry, looked up): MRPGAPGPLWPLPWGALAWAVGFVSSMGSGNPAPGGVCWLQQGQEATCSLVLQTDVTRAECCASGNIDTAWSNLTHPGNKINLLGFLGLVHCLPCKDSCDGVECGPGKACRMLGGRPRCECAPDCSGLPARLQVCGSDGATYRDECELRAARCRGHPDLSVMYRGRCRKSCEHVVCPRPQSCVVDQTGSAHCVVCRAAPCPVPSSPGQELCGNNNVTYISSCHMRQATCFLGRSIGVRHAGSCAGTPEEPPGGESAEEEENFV
Neurogenic locus notch homolog protein 3 (Homo sapiens), sequence (Q9UM47 whole entry, looked up): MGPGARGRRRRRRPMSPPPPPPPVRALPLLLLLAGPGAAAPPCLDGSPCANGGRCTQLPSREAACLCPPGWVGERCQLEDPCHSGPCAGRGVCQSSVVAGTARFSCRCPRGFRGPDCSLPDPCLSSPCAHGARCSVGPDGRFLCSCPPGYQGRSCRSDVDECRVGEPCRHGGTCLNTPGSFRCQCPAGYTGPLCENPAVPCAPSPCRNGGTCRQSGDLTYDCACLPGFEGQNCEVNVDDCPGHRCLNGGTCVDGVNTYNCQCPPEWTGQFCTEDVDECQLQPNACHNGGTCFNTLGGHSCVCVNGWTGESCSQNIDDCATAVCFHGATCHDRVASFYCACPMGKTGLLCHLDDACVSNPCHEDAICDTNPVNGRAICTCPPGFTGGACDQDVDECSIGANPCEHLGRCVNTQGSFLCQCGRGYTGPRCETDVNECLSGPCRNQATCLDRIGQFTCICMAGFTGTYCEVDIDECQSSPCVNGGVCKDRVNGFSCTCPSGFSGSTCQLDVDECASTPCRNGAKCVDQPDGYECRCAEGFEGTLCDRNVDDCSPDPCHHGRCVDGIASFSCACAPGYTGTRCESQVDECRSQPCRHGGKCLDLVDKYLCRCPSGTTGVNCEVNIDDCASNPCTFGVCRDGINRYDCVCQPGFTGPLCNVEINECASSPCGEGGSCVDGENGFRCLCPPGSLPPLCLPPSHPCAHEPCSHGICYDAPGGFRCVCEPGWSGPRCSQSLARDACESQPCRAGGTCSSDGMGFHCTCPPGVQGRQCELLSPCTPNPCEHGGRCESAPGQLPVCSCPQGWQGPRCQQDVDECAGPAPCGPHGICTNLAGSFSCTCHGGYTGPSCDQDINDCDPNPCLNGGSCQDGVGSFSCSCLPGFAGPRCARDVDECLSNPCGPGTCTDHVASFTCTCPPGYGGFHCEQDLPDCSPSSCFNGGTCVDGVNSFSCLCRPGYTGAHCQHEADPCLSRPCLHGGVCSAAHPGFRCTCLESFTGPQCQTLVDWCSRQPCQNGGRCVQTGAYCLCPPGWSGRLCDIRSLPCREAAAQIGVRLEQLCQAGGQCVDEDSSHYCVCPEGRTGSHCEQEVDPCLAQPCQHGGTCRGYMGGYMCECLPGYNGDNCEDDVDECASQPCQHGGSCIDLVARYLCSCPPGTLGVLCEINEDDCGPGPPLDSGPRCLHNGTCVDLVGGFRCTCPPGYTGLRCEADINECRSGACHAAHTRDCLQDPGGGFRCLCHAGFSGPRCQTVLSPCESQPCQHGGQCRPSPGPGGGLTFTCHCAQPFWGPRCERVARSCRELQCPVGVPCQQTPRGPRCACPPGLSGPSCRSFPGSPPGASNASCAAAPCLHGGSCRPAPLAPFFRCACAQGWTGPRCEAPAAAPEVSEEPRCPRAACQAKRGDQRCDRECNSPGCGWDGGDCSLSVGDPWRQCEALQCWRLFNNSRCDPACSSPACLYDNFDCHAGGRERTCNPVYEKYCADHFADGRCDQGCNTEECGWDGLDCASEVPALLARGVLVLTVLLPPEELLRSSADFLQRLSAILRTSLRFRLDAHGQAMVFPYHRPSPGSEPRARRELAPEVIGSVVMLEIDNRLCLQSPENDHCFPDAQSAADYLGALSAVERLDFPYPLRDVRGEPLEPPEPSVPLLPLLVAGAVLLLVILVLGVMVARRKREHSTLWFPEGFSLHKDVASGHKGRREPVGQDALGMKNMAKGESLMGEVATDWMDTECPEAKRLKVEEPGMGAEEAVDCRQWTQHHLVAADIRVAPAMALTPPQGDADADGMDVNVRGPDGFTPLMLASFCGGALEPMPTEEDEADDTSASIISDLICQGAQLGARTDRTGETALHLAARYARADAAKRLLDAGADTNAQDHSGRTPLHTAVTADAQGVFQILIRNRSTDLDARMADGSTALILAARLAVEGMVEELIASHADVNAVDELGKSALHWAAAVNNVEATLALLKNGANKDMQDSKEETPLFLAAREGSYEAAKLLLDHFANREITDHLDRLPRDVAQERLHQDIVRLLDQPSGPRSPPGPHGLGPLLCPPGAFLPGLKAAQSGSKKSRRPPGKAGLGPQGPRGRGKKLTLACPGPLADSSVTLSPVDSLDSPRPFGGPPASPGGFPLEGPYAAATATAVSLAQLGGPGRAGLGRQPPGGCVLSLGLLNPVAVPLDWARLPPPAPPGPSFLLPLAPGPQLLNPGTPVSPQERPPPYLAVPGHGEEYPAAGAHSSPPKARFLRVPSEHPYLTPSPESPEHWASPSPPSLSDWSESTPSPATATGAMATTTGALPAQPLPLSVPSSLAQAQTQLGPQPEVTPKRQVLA

Take `CC(C)[C@@H](OCc1ccccc1)[C@H](C)C=NO[C@@H](C)c1cn([C@H](CO)Cc2ccccc2)nn1`: the composite z-score in assay [1] was 0.195; in assay [5], 0.559; in assay [7], -0.186; in assay [8] it was 0.803; in assay [9], 0.543; in assay [10] it was -0.128. In addition, the composite z-score is 0.38 in [11]; -0.215 in assay [12]; -0.357 in [13]; -0.045 in assay [15]; 0.148 in assay [16]; -0.0006 in [17]. The composite z-score in [18] is 0.105; in assay [19], -0.477; in assay [20], -0.245. For the same compound, the z-score in [2] was -2.32 (inactive); in [3], -3.21 (inactive); in assay [4] it was -1.14 (inactive); in [6] it was 0.96 (inactive); in assay [14], 0.357 (inactive).

Regarding `CCN1C(=O)[C@H]2[C@H]3[C@H](O)[C@H](O)CC(=NOCC[C@@H]4C=C[C@H](OC(C)=O)[C@@H](COC(C)=O)O4)[C@@H]3CC[C@H]2C1=O`, the composite z-score in [1] is -0.001; in [5], 0.506; in assay [7], 0.0819; in [8] it was 0.478; in assay [9], 1; in [10] it was -0.0208. The composite z-score in assay [11] is 0.0458; in assay [12] it was -0.107; in assay [13], -0.426; in assay [15], 0.476; in assay [16], 0.0008; in assay [17] it was 0.498. The composite z-score is 0.38 in assay [18], 0.476 in [19] and 0.079 in assay [20]. Moreover, the z-score in assay [2] was 0.826 (inactive); in assay [3] it was -0.473 (inactive); in [4] it was 0.0739 (inactive); in assay [6] it was 0.0628 (inactive); in assay [14] it was -0.0787 (inactive).

Turning to `CC(C)[C@@H](OCc1ccccc1)[C@H](C)CON=C1[C@H]2CCn3c(=O)n(-c4ccccc4)c(=O)n3[C@H]2[C@H](O)[C@@H]2O[C@H]12`, the composite z-score in assay [1] is 0.462; in assay [5] it was 1.56; in assay [7], -0.0063; in assay [8], 0.439; in assay [9] it was 0.597; in [10], -0.067. The composite z-score in [11] was 0.552; in assay [12], -0.0364; in assay [13], -0.562; in assay [15], 0.785; in [16], 0.227; in assay [17], 0.329. Moreover, the composite z-score in assay [18] is 0.0089; in [19] it was 1.24; in assay [20] it was 0.236. The z-score in assay [2] was -1.48 (inactive); in assay [3], -7.06 (inactive); in [4], -0.882 (inactive); in [6], 0.222 (inactive); in assay [14] it was 3.43 (inactive).

For `C#CCCCON=C1C[C@@H](O)[C@@H](O)[C@@H]2[C@@H]3C(=O)N(C[C@@H]4CCCO4)C(=O)[C@@H]3CC[C@H]12`, the composite z-score in assay [1] was 0.81; in assay [5], 1.22; in assay [7], -0.134; in assay [8] it was 0.463; in [9], 0.607; in [10] it was -0.0828. Moreover, the composite z-score in assay [11] is 0.407; in assay [12], -0.201; in assay [13], -0.346; in assay [15] it was 0.331; in assay [16], 0.444; in [17], 0.451. In addition, the values for the composite z-score in assay [18], in [19] and in assay [20] were 0.457, 0.481 and -0.0374, respectively. In addition, the z-score in assay [2] was 0.426 (inactive); in assay [3], 0.775 (inactive); in [4], 0.749 (inactive); in [6] it was 0.397 (inactive); in assay [14], 0.44 (inactive).

With `Cc1cc2c(nc1C)CCCCN2CC(O)CN1CCCc2nc(-c3ccc(Br)cc3)ccc21` (stereo not given), the composite z-score in assay [1] is 0.829; in assay [5], -0.0639; in [7] it was -0.0083; in assay [8] it was 0.558; in [9], 1.11; in [10], 0.0122. The composite z-score was 0.704 in [11]; -0.0514 in assay [12]; -0.332 in assay [13]; 0.874 in assay [15]; 0.62 in [16]; 0.597 in [17]. In addition, the composite z-score in assay [18] was 1.21; in assay [19], 0.446; in assay [20] it was 0.481. Moreover, the z-score in assay [2] is -0.178 (inactive); in assay [3], -0.616 (inactive); in assay [4], -0.051 (inactive); in assay [6], 0.353 (inactive); in assay [14], 0.0168 (inactive).
